Compound activity deposited in PubChem BioAssay by National Center for Advancing Translational Sciences (NCATS).
Shown are actives, neighbours in structure and some others; about 8% of the full set was active somewhere.
KB-3-1 tox – KB-3-1 parental cell cytotoxicity; Potency, µM (doses to about 46.1 µM), usual class: cytotoxic; KB-3-1 viability, CellTiter-Glo ATP luminescence, 72 h; AID 1347075; hit rate 1.4% among 400,000; also: % is scaled to controls: 0 for no effect and ±100 for the full control effect; nearly all actives have a fitted effect of over 60% in size
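Cytotoxicity measured as CellTiter-Glo luminescence after 72 h at 37 C. Compound titrations were pinned onto drug-naive KB-3-1 parental adenocarcinoma cells grown in DMEM with 10% FBS, and normalized data fitted to concentration-response curves.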
HT1080 IDH1KD tx – HT-1080 IDH1 knockdown cell toxicity (counter line). HT-1080 IDH1 knockdown viability, ATP luminescence, 48 h. Potency, µM (top dose mostly 46.1 µM), for the others: top-dose activity, negative = toxicity, usual class: cytotoxic. hit rate 2% among 360,000. AID 686971;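 also: 0% = DMSO wells and -100% = cell-free medium wells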
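CellTiter-Glo luminescence after 48 h compound exposure at 37 degrees C of IDH1-knockdown HT-1080 cells in 5% FBS RPMI. %Activity scaled between DMSO wells and cell-free media wells, with curves fitted and assigned curve classes.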
MCF10A rerep – inducers of DNA re-replication in MCF 10A breast cells; MCF 10A DNA re-replication, Hoechst nuclear intensity, 48 h; Potency, µM (top dose mostly 46.1 µM), for the others: top-dose activity, positive = re-replication, most hits filed as activators; hit rate 2.9% among 350,000; AID 624296; also: % of control where 0% means no effect; nearly all actives have a fitted effect of over 50% in size
HT1080-NT tox – kills 2HG-producing HT-1080-NT fibrosarcoma cells | Potency, µM (titrated, usually from 46.1 µM), without a hit: at the top dose activity, negative = less viability, usual class: cytotoxic | hit rate 1.6% among 360,000 | AID 686970 | HT-1080-NT fibrosarcoma viability, CellTiter-Glo ATP luminescence, 48 h;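 also: NT is the 2HG producing partner of a matched IDH1 knockdown line; 0% = DMSO-treated cells and -100% = media-only wells without cells; nearly all actives have a fitted effect of over 55% in size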
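Toxicity toward the 2HG-producing NT line was scored as %Activity, normalised to DMSO and no-cell wells, from CellTiter-Glo luminescence after 48 hours' treatment.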
SW480 rereplic – inducers of DNA re-replication in SW480 colon cancer cells; SW480 DNA re-replication, Hoechst DNA content imaging, 48 h; Potency, µM (titrated, usually from 46.1 µM), without a hit: at the top dose re-replication activation, hits mostly activators; hit rate 1.8% among 340,000; also: % of control where 0% means no effect; nearly all actives have a fitted effect of over 55% in size
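Cells (250 per well) received 23 nL compound or DMSO by pin tool and were kept 48 hr at 37 C, 5% CO2. Nuclei were then stained with Hoechst for 40 min and scanned for DNA content.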
KB-V1 MDR tox – KB-V1 MDR subline cytotoxicity; Potency, µM (top dose mostly 46.1 µM), usual class: cytotoxic; KB-V1 MDR cells viability, CellTiter-Glo, 72 h; AID 1347076; hit rate 3.4% among 400,000; also: % is scaled to controls: 0 for no effect and ±100 for the full control effect; nearly all actives have a fitted effect of over 60% in size
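Potencies derive from concentration-effect curves fitted to normalized luminescence (CellTiter-Glo) of KB-V1 cells treated for 72 h at 37 degrees C in phenol-red-free DMEM containing 10% FBS.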
An asterisk follows results filed as active; i = inactive; ? = inconclusive; . = no result given; [ ] = another dose, or the depositor's remark. Calls follow the shape of the dose curve; as a rule, active = well fitted curve in the direction sought with a large enough effect; inconclusive = small, poorly fitted or top-dose-only effect, or another doubt; inactive = no such curve, though single readings can be large; an effect the other way counts as inactive or inconclusive. Potency is read from the fitted curve at half-maximal effect.

SMILES | KB-3-1 tox | HT1080 IDH1KD tx | MCF10A rerep | HT1080-NT tox | SW480 rereplic | KB-V1 MDR tox
COc1cnc(-c2ccccn2)nc1Sc1ccc(Cl)cc1 | ? | -2% | 15µM* | 4% | 21µM* | ?
COC(=O)CSc1nnc(NC(=O)/C=C\c2ccc3c(c2)OCO3)s1 | i | 12% | -3% | 5% | 3% | i
CCOc1cc(CNc2ccc(N3CCCC3)cc2)cc(Cl)c1OC | ? | ? | ? | ? | 16µM* | ?
O=C1c2cccc3cccc(c23)C(=O)N1CC1CCN(CC(O)COCc2ccc3c(c2)OCO3)CC1 (stereo not drawn) | ? | 21µM* | ? | 21µM* | 5% | ?
OCc1ccnc2c(O)cccc12 | ? | -16% | 5.2µM* | -8% | 1.2µM* | ?
CCOC(=O)c1ccc(NC(=O)CCCn2nc(C)c3sc4ccccc4c3c2=O)cc1 | i | . | . | . | . | i
Cc1cc(C)c2c(N)c(C(=O)Nc3cccc(C)c3C)sc2n1 | ? | ? | 16µM* | -12% | 12µM* | 6.5µM*
CCCCCNCc1ccc(Cl)cc1 | i | 3% | 20% | 0% | -7% | i
CCOc1ccc(C(CN2CCOCC2)C(C)=O)cc1OC (stereo not drawn) | ? | 10µM* | . | 21µM* | . | ?
O=C(c1cc(COc2ccc(F)cc2Cl)on1)N1CCCCCC1 | i | -1% | ? | -7% | 9% | i
COc1ccc(-n2c(C)cc(C3=NNC(=NC4CC4)SC3)c2C)cc1 | ? | 21µM* | 9.2µM* | 23µM* | ? | ?
CCN(CC)CCC(=O)N1c2ccccc2Sc2ccc(Cl)cc21 | i | 21µM* | 30µM* | ? | 14µM* | ?
CC(C)(C)c1cc[n+](C2=C([O-])c3ccccc3C(=O)/C2=N\S(=O)(=O)c2cccs2)cc1 | 16µM* | 13µM* | ? | 15µM* | ? | i
Cc1c(C)n(Cc2ccc(Cl)cc2)c2ccc(C(=O)NCCN3CCOCC3)cc12 | ? | ? | 12µM* | ? | ? | i
CCOc1ccc(S(=O)(=O)N2CCN(C(=O)c3ccco3)CC2)cc1 | i | 12% | -2% | 2% | ? | i
c1ccc(-c2nc(C3CCCCC3)no2)cc1 | i | 13% | -2% | 13% | -2% | i
COc1cccc(CN(C)C(=O)CNC(=O)c2cccs2)c1OC | i | 11% | -3% | 7% | 3% | ?
CCOc1ccccc1N1C(=O)c2ccccc2N/C1=C\N1CCN(C(=O)c2ccco2)CC1 | . | -8% | . | ? | . | .
CCOC(=O)C1=C(CSc2nc(-c3ccccc3)ccc2C#N)OC(N)=C(C#N)C1c1ccccc1 (stereo not drawn) | i | 7% | ? | 10% | 15µM* | i
CC(=O)c1c(C)[nH]c(C(=O)NCCc2ccc(Cl)cc2)c1C | i | 4% | 3.7µM* | 2% | -15% | i
Cc1ccc(C)c(NC(=O)c2cc(-c3cc(C)ccc3O)n[nH]2)c1 | i | ? | -3% | 33µM* | 4% | i
O=C(Nc1ccc(Cl)cc1)N[C@@H]1c2c(ccc3ccccc23)OC[C@@H]1CO | ? | ? | 7% | -10% | 7% | ?
Cc1ccc2nc(-c3ccccc3)cn2c1 | 12µM* | 12µM* | -4% | 12µM* | -17% | 10µM*
CCOC(=O)COc1cccc2c(=O)n(CC(=O)NCc3ccc(F)cc3)ccc12 | 0.58µM* | 1µM* | ? | 1.2µM* | ? | 1.5µM*
COc1ccc(-n2c(COc3cccc4ccccc34)nnc2SCC#N)cc1 | ? | ? | ? | ? | -3% | i
SMILES | KB-3-1 tox | HT1080 IDH1KD tx | MCF10A rerep | HT1080-NT tox | SW480 rereplic | KB-V1 MDR tox
C=CCn1c(NC(=O)c2ccccc2Cl)c(C#N)c2nc3ccccc3nc21 | ? | -27% | 16µM* | -23% | 18µM* | 8.2µM*
CCN(CC)C1=CC(=[N+]2CCCC2)CC(C)(C)C1 | ? | ? | 0% | ? | 1% | i
CC(C)C[C@H]1CNC(=S)N1CC1CCN(CC2CCCC2)CC1 | i | 7% | ? | -2% | 0.026µM* | i
COc1cc(OC)cc(-c2ncc3ccccn23)c1 | 21µM* | -20% | ? | -3% | -2%[9.22 µM] | ?
COc1ccccc1NC(=O)c1c(-c2ccc(C)cc2)nnc2ccccc12 | i | . | . | . | . | i
COc1ccc(C(C(=O)NC(C)(C)C)N(Cc2ccc(C)cc2)C(=O)CCC(=O)Nc2cc(C)on2)cc1 (stereo not drawn) | ? | -22% | 2% | -18% | -7% | i
COc1ccccc1N1CCN(CC(=O)Nc2cc(C)nn2-c2nc(C)cc(C)n2)CC1 | 4.6µM* | ? | 13% | ? | 9.2µM* | i
Oc1cc(-c2ccc(N3CCCCC3)nc2)cc2cccnc12 | 5.2µM* | . | ? | . | 0.82µM* | ?
COc1ccc(OC(C)C(=O)N(C)Cc2nc(-c3ccc(C)cc3)no2)cc1 (stereo not drawn) | i | -18% | 11% | -17% | 2% | ?
Cc1ccc(-c2nn(CC(=O)NC3CCCCC3)c3c2cnc2ccccc23)cc1 | i | . | . | . | . | i
NC(=O)[C@@H]1CSSCCC(=O)N[C@@H](CCCCN=C(N)N)C(=O)NCC(=O)N[C@@H](CC(=O)O)C(=O)N[C@@H](Cc2c[nH]c3ccccc23)C(=O)N2CCC[C@H]2C(=O)N1 | . | . | 8% | . | 1% | .
